The list is not random: actives were taken first. Their share in the collection is about 17%.
HepG2 viability: qHTS for Inhibitors of TGF-b: Cytotox Counterscreen; HepG2 CAGA-GFP viability, ATP luminescence, 18 h; actives 0.76% (n = 410,000); Potency, µM (highest dose often 46.1 µM), hits mostly cytotoxic
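HepG2 CAGA-GFP cells (1000/well, DMEM with 1% FBS) received compound, then TGF-beta at 500 pg/mL final, and were incubated 18 hours at 37 degrees C. Viability was read by CellTiter-Glo luminescence. Media-only wells were set as complete cell-killing and DMSO as no toxicity.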
ATXN2 expr inh: Primary qHTS for Inhibitors of ATXN expression; HEK-293 ATXN2-luciferase reporter, luminescence, 24 h; Potency, µM (top dose mostly 57 µM), most hits filed as inhibitors; actives 0.72% (n = 360,000); further: nearly all actives have a fitted effect of over 55% in size
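qHTS (up to 57 uM final) was run with 24 h compound exposure of reporter cells at 37 °C. Each well was multiplexed: SteadyGlo luminescence measured ATXN2-luciferase expression after a fluorogenic Gly-Phe-AFC viability readout (25 uM final).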
TGFb inhibitor: qHTS for Inhibitors of TGF-b. actives 1.2% (n = 410,000). HepG2 CAGA-GFP TGF-b/SMAD3 reporter, GFP fluorescence, 18 h; TGF-beta stimulated, 500 pg/mL final. Potency, µM (series often up to 46.1 µM), most hits filed as inhibitors; further: nearly all actives have a fitted effect of over 65% in size
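HEPG2 CAGA-GFP, 1000 cells/well; 2 h settle, 37 C; cpd via pin tool; TGF-b 500 pg/mL final; 18 h, 37 C; GFP imaging ex488/em500-530; %Activity normalised to -TGF-b and +DMSO controls; CRC fit, curve class.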
S2 tox: Viability Counterscreen for Primary qHTS for Inhibitors of ATXN expression | S2 cells (HEK-293 line with an ATXN2-luciferase reporter) viability, CellTiter-Fluor protease fluorescence, 24 h | Potency, µM (highest dose often 56.7 µM), usual class: cytotoxic | actives 0.49% (n = 400,000) | AID 651635, 2014; further: nearly all actives have a fitted effect of over 40% in size
TDP1 cell noCPT: qHTS for Inhibitors of human tyrosyl-DNA phosphodiesterase 1 (TDP1): qHTS in cells in absence of CPT; DT40 Tdp1-/- hTDP1 cells, no CPT, ATP luminescence, 48 h; Potency, µM (titrated, usually from 46.2 µM), hits mostly inhibitors; AID 686978, 2013; actives 15% (n = 420,000); further: nearly all actives have a fitted effect of over 55% in size
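DT40 Tdp1-/-;hTDP1 cells, no CPT (DMSO vehicle only), 400 cells/well; compounds pin-transferred; ≥48 hr, 37 °C; CellTiter-Glo 30 min RT dark, luminescence read.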
DT40 TDP1 CPT: qHTS for Inhibitors of human tyrosyl-DNA phosphodiesterase 1 (TDP1): qHTS in cells in presence of CPT; Potency, µM (series often up to 46.2 µM), hits mostly inhibitors; chicken DT40 Tdp1-/-;hTDP1 cells + 20 nM CPT, ATP luminescence, 48 h; actives 12% (n = 420,000); AID 686979, 2013; further: nearly all actives have a fitted effect of over 55% in size
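Chicken DT40 Tdp1-/- cells complemented with human TDP1, 400 cells/well, exposed to compounds plus 20 nM camptothecin for at least 48 h at 37 C; viability read as ATP content by CellTiter-Glo luminescence.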
Each line names hits and unclear results; the compound was inactive in the other large screens. The call rests on the fitted dose curve; in most records, active means well fitted curve in the direction sought with a large enough effect; inconclusive means small, poorly fitted or top-dose-only effect, or another doubt; inactive means no such curve, though single readings can be large; an effect the other way counts as inactive or inconclusive.

Cn1c(N)c(C(=O)COC(=O)c2ccccc2C(=O)c2ccccc2)c(=O)n(C)c1=O	DT40 TDP1 CPT inconclusive
CN(C)c1c2ccccc2nc2c(F)c(F)c(F)c(F)c12	ATXN2 expr inh inconclusive, TGFb inhibitor inconclusive, TDP1 cell noCPT 20.6µM, DT40 TDP1 CPT 23.1µM (no result: S2 tox)
CC(C)N1CC2(CC(c3ccccc3F)=NO2)CN1C(=O)c1ccc(C(C)(C)C)cc1 (stereo unspecified)	TGFb inhibitor inconclusive, S2 tox inconclusive, TDP1 cell noCPT 10µM, DT40 TDP1 CPT 23µM
O=C(/C=C/c1ccco1)NC(=S)Nc1ccccc1	TGFb inhibitor inconclusive, TDP1 cell noCPT 26µM (no result: ATXN2 expr inh)
Cc1cc(C)c(NC(=O)CSc2ccc(-c3ccccn3)nn2)c(C)c1	S2 tox inconclusive, TDP1 cell noCPT 23µM, DT40 TDP1 CPT 23µM
COc1ccc(N2CCN(C(=O)c3cccnc3)CC2)c([N+](=O)[O-])c1	none
CCOC(=O)N1CCN(C(=O)c2ccc(Cl)c(S(=O)(=O)N3CCOCC3)c2)CC1	none
Nc1ccc(-c2nc3ccc([N+](=O)[O-])cc3[nH]2)cc1	TDP1 cell noCPT inconclusive, DT40 TDP1 CPT inconclusive
O=C(COc1cccc(NC(=O)c2ccco2)c1)c1ccc(F)cc1	TDP1 cell noCPT 20.6µM, DT40 TDP1 CPT inconclusive
CCC1(c2ccc(F)cc2)NC(=O)N(CC(=O)c2cc(C)n(C3CC3)c2C)C1=O (stereo unspecified)	TDP1 cell noCPT inconclusive, DT40 TDP1 CPT inconclusive
Cc1ccccc1-c1nc2c3ccccc3nc(=S)n2[nH]1	TGFb inhibitor inconclusive, TDP1 cell noCPT 3.3µM, DT40 TDP1 CPT 4.1µM
CCOC(=O)c1c[nH]c2c([N+](=O)[O-])cc(OC)cc2c1=O	TDP1 cell noCPT 16µM, DT40 TDP1 CPT 7.3µM
CCCCCCn1c(=O)c(C(=O)N/N=C/c2cccc(F)c2)c(O)c2ccccc21	TDP1 cell noCPT 1µM, DT40 TDP1 CPT 0.92µM
CCOC(=O)c1ccc(NC(=O)c2cc3c(s2)CCC3)cc1	TDP1 cell noCPT inconclusive
CCOC(=O)c1c[nH]c2ccc([N+](=O)[O-])cc12	TDP1 cell noCPT inconclusive
Cc1noc(C)c1COC(=O)c1cccc(S(=O)(=O)N2CCCCCC2)c1	TDP1 cell noCPT 15µM, DT40 TDP1 CPT 15µM
COc1ccc(-c2cc(C)no2)cc1S(=O)(=O)Nc1ccccc1	TDP1 cell noCPT 9.2µM, DT40 TDP1 CPT 25.9µM
COCCNc1nc(Oc2ccc(CC(=O)OC)cc2)c2sc(-c3ccccc3)cc2n1	TDP1 cell noCPT 18µM, DT40 TDP1 CPT inconclusive
CCCCCCCC[n+]1c(C)n(-c2ccccc2)c2ccc(NC(C)=O)cc21	TGFb inhibitor inconclusive, TDP1 cell noCPT 0.82µM, DT40 TDP1 CPT 0.41µM
CN(CCOc1ccccc1)C(=O)c1cc(S(=O)(=O)N2CCOCC2)ccc1Cl	TDP1 cell noCPT inconclusive
COc1cc(NC(=O)c2cccs2)c(C(=O)OCC(=O)c2cc(C)n(-c3ccccc3)c2C)cc1OC	ATXN2 expr inh inconclusive, TGFb inhibitor inconclusive, TDP1 cell noCPT 21µM, DT40 TDP1 CPT inconclusive
Nc1cccc2c1C(=O)N(C(=O)/C=C/c1ccc(F)cc1)C2=O	ATXN2 expr inh inconclusive, TGFb inhibitor inconclusive, TDP1 cell noCPT 23.1µM, DT40 TDP1 CPT 16.4µM (no result: S2 tox)
CC1=C(C)C(OCCCl)N(c2cc(O)c(Cl)cc2F)C1=O (stereo unspecified)	none
CSc1ccccc1C(=O)NCC1Cc2cccc(-c3ncccc3C)c2O1 (stereo unspecified)	none (no result: HepG2 viability, ATXN2 expr inh, TGFb inhibitor)
CC(=O)c1cccc(S(=O)(=O)NCCC(=O)Nc2ccc(S(N)(=O)=O)cc2)c1	none
Cc1cc(Cl)ccc1NNC(=O)c1cccs1	none
COc1ccc(N2CCN(C(=S)Nc3ccccc3)CC2)cc1	none
Cc1ccc(NC(=O)CSc2ccc(-c3ccccn3)nn2)c(C)c1	TDP1 cell noCPT inconclusive, DT40 TDP1 CPT inconclusive
O=Cc1ccccc1OCCCOc1cccc2cccnc12	TDP1 cell noCPT 2.1µM, DT40 TDP1 CPT 4.6µM (no result: ATXN2 expr inh)
Cc1ccc(NC(=O)Cn2cc(S(=O)(=O)N3CCC(C)CC3)c3ccccc3c2=O)c(Br)c1	TGFb inhibitor inconclusive
Cn1c(N)c(C(=O)COC(=O)c2ccccc2C(=O)c2ccc(Cl)c([N+](=O)[O-])c2)c(=O)n(C)c1=O	ATXN2 expr inh inconclusive, TGFb inhibitor inconclusive, TDP1 cell noCPT 18µM, DT40 TDP1 CPT inconclusive (no result: S2 tox)
CCOc1ccccc1NC(=O)C(=O)NCC(c1cccnc1)N1CCN(c2ccccc2)CC1 (stereo unspecified)	TDP1 cell noCPT inconclusive, DT40 TDP1 CPT inconclusive (no result: ATXN2 expr inh, S2 tox)
CCOC(=O)c1c(NC(=O)Cn2nc(C(F)(F)F)cc2C)sc(C)c1C	DT40 TDP1 CPT inconclusive
CCOC(=O)N1CCN([N+]([O-])=NOc2cc(ON=[N+]([O-])N3CCN(C(=O)OCC)CC3)c([N+](=O)[O-])cc2[N+](=O)[O-])CC1	none (no result: HepG2 viability, TGFb inhibitor, S2 tox, TDP1 cell noCPT, DT40 TDP1 CPT)
O=C(O)CCN1C(=O)c2ccc(Oc3ccc([N+](=O)[O-])cc3)cc2C1=O	none
CCc1ccc(NC(=O)C2CCN(c3nc(-c4ccc(OC)cc4)no3)CC2)cc1	none (no result: ATXN2 expr inh, S2 tox)
O=S(=O)(c1ccccc1)N1N=C(c2cccs2)CC1c1cccc(O)c1 (stereo unspecified)	TDP1 cell noCPT 16µM, DT40 TDP1 CPT inconclusive
CN(Cc1cccnc1)C(=O)CNC(=O)c1ccc(Cl)cc1Cl	none
COC(=O)Nc1ccc(SCC(=O)c2cccc([N+](=O)[O-])c2)cc1	TGFb inhibitor inconclusive, S2 tox inconclusive, TDP1 cell noCPT 20.6µM, DT40 TDP1 CPT inconclusive (no result: ATXN2 expr inh)
Cc1cc2ccccc2n2c(SCC(=O)Nc3ccc(S(=O)(=O)N4CCC(C)CC4)cc3)nnc12	TGFb inhibitor inconclusive, TDP1 cell noCPT 23µM, DT40 TDP1 CPT 29µM
CCOC(=O)c1ccc(-c2ccc(/C=C(\C#N)C(=O)Nc3ccc(C)cc3OC)o2)cc1	none
COc1ccc(N=C2S/C(=C\c3cc(C)n(C)c3C)C(=O)N2C)cc1	TGFb inhibitor inconclusive, TDP1 cell noCPT 6.5µM, DT40 TDP1 CPT inconclusive
O=c1c(S(=O)(=O)c2ccccc2)cn(Cc2ccccc2)c2cc(N3CCOCC3)c(F)cc12	TDP1 cell noCPT inconclusive, DT40 TDP1 CPT 20.6µM (no result: ATXN2 expr inh, S2 tox)
CCc1cc2c(=O)c(-c3nc(C)cs3)coc2cc1OC(C)C(=O)NCCO (stereo unspecified)	TDP1 cell noCPT inconclusive, DT40 TDP1 CPT inconclusive
COc1cccc(NC(=O)C(=O)NCC(c2cccnc2)N2CCN(c3ccccc3)CC2)c1 (stereo unspecified)	TDP1 cell noCPT 18µM, DT40 TDP1 CPT inconclusive (no result: ATXN2 expr inh, S2 tox)
Cc1ccc(C(=O)N2CCN(Cc3ccccc3)CC2)o1	none
